Source: PMC7862700, “An all-to-all approach to the identification of sequence-specific readers for epigenetic DNA modifications on cytosine”

How the values were obtained:
Assay in all cases: DAPPL (digital affinity profiling via proximity ligation, sequencing); 10 mM Tris-HCl pH 7.5, 50 mM NaCl, 1 mM DTT, 4% glycerol, room temperature, 30 min; GST-TFs on glutathione beads, 16-mer random dsDNA library, 0.1% formaldehyde crosslink after washing; high values mean tight binding
FEV = molecular target: T1, FEV (Homo sapiens, UniProt Q99581 1-238); details: protein: recombinant; tags: N-terminal GST; dsDNA, one strand shown
T1 sequence: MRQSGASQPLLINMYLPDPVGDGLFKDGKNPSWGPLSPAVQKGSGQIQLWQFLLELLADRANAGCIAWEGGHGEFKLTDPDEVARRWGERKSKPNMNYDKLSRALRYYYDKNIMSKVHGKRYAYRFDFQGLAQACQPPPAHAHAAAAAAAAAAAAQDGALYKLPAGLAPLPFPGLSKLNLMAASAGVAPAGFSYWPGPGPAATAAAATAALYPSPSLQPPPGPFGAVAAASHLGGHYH
Summary of the method: (§1)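 In yeast, human transcription factors were expressed with a GST fusion, then pulled down on glutathione beads and given DNA barcodes. Pooled with a tag-only sample, they were exposed to 200 nmole of a 16-mer random double-stranded DNA library (Tris/NaCl/DTT/glycerol buffer, room temperature, 30 min), washed, crosslinked with 0.1% formaldehyde, proximity-ligated using BsaI/T4 ligase for 1 h at 37 °C, PCR-amplified and read on an Illumina NextSeq500. Each hexamer's frequency of reads for a factor, divided by the matching frequency for the tag-only sample, gives the binding signal.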

ETV5 = ETV5 (Homo sapiens, UniProt P41161 1-510); details: protein: recombinant; tags: N-terminal GST; dsDNA, one strand shown
ETV5, sequence (P41161 whole entry): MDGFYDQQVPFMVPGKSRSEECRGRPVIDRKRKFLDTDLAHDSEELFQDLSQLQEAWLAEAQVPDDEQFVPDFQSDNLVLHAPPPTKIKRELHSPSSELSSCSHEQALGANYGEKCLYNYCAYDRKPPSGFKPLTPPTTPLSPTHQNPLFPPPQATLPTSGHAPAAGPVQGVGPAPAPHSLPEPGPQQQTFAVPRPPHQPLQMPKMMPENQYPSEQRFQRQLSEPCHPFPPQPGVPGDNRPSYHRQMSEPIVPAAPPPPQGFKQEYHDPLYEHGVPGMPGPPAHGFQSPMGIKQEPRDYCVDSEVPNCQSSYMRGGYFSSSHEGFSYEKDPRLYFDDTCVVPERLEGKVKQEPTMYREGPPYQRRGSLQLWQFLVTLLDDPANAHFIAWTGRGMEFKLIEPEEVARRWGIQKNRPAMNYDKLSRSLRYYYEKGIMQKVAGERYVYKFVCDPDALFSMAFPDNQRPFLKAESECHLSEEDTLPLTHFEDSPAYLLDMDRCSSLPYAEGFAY
Summary of the method: as §1

HSF1 = HSF1 (Homo sapiens, UniProt Q00613 1-529); details: protein: recombinant; tags: N-terminal GST; chain copies: 3; dsDNA, one strand shown
HSF1, sequence (Q00613 whole entry): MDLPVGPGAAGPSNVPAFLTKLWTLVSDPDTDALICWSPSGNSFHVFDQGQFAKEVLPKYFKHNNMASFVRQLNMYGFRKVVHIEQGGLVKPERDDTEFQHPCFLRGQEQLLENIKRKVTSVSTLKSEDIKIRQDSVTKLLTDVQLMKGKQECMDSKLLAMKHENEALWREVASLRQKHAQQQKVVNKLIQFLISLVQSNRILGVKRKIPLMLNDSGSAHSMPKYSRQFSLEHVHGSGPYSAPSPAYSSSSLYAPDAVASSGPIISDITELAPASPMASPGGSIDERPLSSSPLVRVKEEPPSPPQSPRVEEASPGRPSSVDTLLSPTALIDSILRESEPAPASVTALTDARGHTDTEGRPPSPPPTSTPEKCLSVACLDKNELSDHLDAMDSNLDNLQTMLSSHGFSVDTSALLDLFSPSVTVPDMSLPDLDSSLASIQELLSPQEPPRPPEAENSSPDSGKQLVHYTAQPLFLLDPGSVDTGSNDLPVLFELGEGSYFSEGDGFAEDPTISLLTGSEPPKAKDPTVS
Summary of the method: as §1

SPIC = molecular target: T2, SPIC (Homo sapiens, UniProt Q8N5J4 1-248); details: protein: recombinant; tags: N-terminal GST; dsDNA, one strand shown
T2 sequence: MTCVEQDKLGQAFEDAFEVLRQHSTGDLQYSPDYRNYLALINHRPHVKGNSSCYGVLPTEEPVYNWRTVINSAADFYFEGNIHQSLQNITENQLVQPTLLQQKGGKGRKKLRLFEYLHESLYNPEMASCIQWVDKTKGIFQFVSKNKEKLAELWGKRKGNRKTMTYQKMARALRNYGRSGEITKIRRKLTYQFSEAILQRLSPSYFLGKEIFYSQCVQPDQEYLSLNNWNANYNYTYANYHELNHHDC
Summary of the method: as §1

ELF4 = ELF4 (Homo sapiens, UniProt Q99607 1-663); details: protein: recombinant; tags: N-terminal GST; dsDNA, one strand shown
ELF4, sequence (Q99607 whole entry): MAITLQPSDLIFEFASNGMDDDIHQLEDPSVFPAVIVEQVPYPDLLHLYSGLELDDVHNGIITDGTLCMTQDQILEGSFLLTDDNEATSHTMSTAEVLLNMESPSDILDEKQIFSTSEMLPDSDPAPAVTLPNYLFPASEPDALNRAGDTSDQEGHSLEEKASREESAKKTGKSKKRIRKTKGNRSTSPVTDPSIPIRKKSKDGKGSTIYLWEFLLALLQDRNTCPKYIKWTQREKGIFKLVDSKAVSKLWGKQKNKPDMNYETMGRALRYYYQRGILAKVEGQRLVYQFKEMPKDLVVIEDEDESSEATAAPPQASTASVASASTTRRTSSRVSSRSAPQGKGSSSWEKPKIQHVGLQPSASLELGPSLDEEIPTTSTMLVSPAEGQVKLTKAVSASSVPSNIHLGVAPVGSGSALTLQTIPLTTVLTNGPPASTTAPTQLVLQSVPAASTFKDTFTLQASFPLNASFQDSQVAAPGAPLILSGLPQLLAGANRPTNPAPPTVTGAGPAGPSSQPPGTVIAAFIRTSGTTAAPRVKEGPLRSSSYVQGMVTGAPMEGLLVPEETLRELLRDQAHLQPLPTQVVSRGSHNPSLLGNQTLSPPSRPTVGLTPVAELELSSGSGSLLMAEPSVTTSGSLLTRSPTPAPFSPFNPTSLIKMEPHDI
Summary of the method: as §1

ELK4 = molecular target: T3, ELK4 (Homo sapiens, UniProt P28324-2 1-405); details: protein: recombinant; tags: N-terminal GST; dsDNA, one strand shown
T3 sequence: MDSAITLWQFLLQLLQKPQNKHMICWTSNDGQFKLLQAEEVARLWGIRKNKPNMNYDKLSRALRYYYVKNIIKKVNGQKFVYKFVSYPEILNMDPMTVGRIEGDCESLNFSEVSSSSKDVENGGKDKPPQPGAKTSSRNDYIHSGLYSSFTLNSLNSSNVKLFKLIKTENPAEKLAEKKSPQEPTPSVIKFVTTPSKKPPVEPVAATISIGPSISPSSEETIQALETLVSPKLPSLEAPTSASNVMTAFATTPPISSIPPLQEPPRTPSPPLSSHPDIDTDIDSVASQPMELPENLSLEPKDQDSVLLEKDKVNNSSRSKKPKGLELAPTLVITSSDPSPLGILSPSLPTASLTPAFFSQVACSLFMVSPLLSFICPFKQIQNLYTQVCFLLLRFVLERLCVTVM
Summary of the method: as §1

ETV2 = molecular target: T4, ETV2 (Homo sapiens, UniProt O00321 1-342); details: protein: recombinant; tags: N-terminal GST; dsDNA, one strand shown
T4 sequence: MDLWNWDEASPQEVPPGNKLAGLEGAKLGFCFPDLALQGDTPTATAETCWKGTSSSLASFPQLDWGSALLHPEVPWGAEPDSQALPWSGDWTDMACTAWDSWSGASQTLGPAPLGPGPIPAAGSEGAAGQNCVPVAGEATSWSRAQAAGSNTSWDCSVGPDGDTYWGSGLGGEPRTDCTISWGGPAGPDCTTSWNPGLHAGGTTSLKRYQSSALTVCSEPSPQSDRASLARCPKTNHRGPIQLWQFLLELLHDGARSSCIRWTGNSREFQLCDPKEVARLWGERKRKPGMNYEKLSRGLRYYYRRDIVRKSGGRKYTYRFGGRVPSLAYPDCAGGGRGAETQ
Summary of the method: as §1

ELF3 = molecular target: T5, ELF3 (Homo sapiens, UniProt P78545 1-371); details: protein: recombinant; tags: N-terminal GST; dsDNA, one strand shown
T5 sequence: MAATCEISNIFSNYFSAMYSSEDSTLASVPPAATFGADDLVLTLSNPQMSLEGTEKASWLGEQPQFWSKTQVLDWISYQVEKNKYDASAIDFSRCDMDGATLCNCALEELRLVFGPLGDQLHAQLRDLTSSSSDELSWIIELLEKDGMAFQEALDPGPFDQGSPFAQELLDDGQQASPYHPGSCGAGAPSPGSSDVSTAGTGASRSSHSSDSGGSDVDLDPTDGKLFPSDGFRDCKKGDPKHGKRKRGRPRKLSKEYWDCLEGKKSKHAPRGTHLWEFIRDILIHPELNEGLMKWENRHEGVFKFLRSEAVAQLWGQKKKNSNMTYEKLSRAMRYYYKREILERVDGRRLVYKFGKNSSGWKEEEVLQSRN
Summary of the method: as §1

CRX = CRX (Homo sapiens, UniProt O43186 1-299); details: protein: recombinant; tags: N-terminal GST; dsDNA, one strand shown
CRX, sequence (O43186 whole entry): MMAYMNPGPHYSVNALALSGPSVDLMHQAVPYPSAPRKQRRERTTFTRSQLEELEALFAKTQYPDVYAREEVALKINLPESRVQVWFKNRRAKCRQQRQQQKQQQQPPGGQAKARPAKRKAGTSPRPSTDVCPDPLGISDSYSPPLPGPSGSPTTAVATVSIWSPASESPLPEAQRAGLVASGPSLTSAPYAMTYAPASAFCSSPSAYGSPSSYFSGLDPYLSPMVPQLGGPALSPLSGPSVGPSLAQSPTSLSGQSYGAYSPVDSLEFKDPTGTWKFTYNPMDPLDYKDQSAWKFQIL
Summary of the method: as §1

ETV1 = ETV1 (Homo sapiens, UniProt P50549 1-477); details: protein: recombinant; tags: N-terminal GST; dsDNA, one strand shown
ETV1, sequence (P50549 whole entry): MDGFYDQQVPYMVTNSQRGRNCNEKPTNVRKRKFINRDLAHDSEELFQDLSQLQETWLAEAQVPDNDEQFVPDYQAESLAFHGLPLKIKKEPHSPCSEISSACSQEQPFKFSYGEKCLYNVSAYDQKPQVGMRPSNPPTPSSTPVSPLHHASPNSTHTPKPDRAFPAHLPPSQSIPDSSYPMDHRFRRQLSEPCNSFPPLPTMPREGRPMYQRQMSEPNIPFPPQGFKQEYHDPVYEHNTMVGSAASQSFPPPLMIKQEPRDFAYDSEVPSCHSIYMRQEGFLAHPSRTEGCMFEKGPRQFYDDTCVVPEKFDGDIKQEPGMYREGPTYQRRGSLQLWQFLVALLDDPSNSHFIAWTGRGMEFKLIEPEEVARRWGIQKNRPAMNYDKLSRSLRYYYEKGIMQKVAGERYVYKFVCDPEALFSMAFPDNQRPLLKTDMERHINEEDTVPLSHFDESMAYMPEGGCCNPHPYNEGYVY
Summary of the method: as §1

ERF = molecular target: T6, ERF (Homo sapiens, UniProt P50548 1-548); details: protein: recombinant; tags: N-terminal GST; dsDNA, one strand shown
T6 sequence: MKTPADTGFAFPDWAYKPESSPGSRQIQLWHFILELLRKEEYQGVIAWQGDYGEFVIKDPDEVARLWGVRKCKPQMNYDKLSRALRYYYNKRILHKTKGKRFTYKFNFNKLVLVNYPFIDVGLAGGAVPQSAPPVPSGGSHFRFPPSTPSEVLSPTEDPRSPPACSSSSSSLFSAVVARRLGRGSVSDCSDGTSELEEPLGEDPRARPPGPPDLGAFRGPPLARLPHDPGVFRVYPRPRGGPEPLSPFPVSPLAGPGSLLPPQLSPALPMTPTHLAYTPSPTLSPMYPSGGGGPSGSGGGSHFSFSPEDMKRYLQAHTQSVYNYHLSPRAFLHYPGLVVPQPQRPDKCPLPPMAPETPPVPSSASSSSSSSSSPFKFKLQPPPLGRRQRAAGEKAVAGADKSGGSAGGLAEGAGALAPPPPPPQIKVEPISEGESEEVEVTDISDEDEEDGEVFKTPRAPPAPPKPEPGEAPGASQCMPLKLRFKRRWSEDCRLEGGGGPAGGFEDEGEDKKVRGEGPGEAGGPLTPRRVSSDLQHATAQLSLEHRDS
Summary of the method: as §1

ETV3L = molecular target: T7, ETV3L (Homo sapiens, UniProt Q6ZN32 1-361); details: protein: recombinant; tags: N-terminal GST; dsDNA, one strand shown
T7 sequence: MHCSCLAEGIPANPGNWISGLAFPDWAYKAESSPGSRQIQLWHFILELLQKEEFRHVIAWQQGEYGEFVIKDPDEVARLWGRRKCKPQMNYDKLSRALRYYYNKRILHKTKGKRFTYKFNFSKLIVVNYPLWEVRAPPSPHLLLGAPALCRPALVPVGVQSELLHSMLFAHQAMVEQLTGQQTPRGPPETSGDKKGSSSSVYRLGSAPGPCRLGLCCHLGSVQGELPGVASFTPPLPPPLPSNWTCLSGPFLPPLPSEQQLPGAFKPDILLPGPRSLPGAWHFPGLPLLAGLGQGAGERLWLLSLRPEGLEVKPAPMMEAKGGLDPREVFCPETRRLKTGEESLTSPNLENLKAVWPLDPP
Summary of the method: as §1

ETS2 = molecular target: T8, ETS2 (Homo sapiens, UniProt P15036 1-469); details: protein: recombinant; tags: N-terminal GST; dsDNA, one strand shown
T8 sequence: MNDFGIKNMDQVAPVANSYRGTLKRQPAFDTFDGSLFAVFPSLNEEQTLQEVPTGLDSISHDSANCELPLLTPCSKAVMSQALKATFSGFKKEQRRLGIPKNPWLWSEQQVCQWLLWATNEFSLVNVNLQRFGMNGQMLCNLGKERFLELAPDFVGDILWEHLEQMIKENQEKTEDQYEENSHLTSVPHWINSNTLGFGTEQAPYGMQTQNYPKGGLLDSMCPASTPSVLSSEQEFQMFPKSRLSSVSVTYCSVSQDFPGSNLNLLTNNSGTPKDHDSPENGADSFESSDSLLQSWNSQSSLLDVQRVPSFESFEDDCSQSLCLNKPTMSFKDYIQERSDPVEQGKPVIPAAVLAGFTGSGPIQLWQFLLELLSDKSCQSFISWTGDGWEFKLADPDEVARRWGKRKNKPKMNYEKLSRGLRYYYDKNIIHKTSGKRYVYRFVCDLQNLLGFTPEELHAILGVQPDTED
Summary of the method: as §1

SPDEF = molecular target: T9, SPDEF (Homo sapiens, UniProt O95238 1-335); details: protein: recombinant; tags: N-terminal GST; dsDNA, one strand shown
T9 sequence: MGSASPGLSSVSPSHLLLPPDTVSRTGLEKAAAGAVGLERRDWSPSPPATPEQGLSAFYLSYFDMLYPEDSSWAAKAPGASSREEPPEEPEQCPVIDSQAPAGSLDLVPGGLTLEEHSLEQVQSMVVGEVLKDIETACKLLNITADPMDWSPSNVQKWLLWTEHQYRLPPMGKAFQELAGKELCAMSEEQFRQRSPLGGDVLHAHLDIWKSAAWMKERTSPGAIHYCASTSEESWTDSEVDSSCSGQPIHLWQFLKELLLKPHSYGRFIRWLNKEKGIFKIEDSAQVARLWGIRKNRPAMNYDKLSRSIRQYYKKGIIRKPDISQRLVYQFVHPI
Summary of the method: as §1

ETV7 = molecular target: T10, ETV7 (Homo sapiens, UniProt Q9Y603 1-341); details: protein: recombinant; tags: N-terminal GST; dsDNA, one strand shown
T10 sequence: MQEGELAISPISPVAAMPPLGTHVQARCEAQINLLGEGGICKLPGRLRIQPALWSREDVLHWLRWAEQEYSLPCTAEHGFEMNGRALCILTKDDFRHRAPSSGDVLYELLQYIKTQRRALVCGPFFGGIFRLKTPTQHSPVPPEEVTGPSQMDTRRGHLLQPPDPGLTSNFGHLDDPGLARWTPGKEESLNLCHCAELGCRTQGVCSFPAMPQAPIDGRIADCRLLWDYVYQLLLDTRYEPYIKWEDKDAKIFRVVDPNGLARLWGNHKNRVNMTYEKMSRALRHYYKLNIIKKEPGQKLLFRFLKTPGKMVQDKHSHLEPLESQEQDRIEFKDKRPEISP
Summary of the method: as §1

ELF5 = molecular target: T11, ELF5 (Homo sapiens, UniProt Q9UKW6-2 1-255); details: protein: recombinant; tags: N-terminal GST; dsDNA, one strand shown
T11 sequence: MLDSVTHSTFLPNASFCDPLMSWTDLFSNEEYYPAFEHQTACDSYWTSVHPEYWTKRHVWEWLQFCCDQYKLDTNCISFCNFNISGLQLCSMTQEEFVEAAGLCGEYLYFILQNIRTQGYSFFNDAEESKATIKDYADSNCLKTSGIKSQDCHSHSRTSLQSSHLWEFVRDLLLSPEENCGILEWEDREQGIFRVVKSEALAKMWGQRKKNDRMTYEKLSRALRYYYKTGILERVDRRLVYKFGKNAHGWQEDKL
Summary of the method: as §1

ETV3 = molecular target: T12, ETV3 (Homo sapiens, UniProt P41162-2 1-143); details: protein: recombinant; tags: N-terminal GST; dsDNA, one strand shown
T12 sequence: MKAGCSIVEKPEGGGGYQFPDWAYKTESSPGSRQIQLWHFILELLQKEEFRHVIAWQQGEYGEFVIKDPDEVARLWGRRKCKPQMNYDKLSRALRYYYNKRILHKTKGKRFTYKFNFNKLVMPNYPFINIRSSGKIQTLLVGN
Summary of the method: as §1

ETV6 = ETV6 (Homo sapiens, UniProt P41212 1-452); details: protein: recombinant; tags: N-terminal GST; dsDNA, one strand shown
ETV6, sequence (P41212 whole entry): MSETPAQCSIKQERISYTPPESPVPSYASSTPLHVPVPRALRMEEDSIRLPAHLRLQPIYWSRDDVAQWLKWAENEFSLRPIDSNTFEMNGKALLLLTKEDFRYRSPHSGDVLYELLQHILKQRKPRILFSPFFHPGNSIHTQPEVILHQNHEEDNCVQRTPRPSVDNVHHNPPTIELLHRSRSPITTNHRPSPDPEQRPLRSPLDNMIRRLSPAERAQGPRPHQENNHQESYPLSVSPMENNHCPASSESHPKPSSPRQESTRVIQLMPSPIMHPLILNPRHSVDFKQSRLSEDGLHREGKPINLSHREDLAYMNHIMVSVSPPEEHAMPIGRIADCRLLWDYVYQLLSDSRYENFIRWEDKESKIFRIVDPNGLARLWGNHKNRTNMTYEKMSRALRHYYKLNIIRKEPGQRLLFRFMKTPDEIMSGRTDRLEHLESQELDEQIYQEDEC
Summary of the method: as §1

In the case of TTACGT, the binding signal (FEV) is reported as 1.04 fold enrichment (6-mer frequency, TF over GST control), the binding signal (ETV5) is reported as 1.19 fold enrichment (6-mer frequency, TF over GST control) and the binding signal (HSF1) is reported as 1.21 fold enrichment (6-mer frequency, TF over GST control). For the same sequence, the binding signal (SPIC) was 1.07 fold enrichment (6-mer frequency, TF over GST control), the binding signal (ELF4) was 1.11 fold enrichment (6-mer frequency, TF over GST control) and the binding signal (ELK4) was 1.12 fold enrichment (6-mer frequency, TF over GST control). The binding signal (ETV2) was 1.2 fold enrichment (6-mer frequency, TF over GST control), the binding signal (ELF3) was 1.14 fold enrichment (6-mer frequency, TF over GST control) and the binding signal (CRX) was 1.74 fold enrichment (6-mer frequency, TF over GST control). For the same sequence, the binding signal (ETV1) was 1.06 fold enrichment (6-mer frequency, TF over GST control), the binding signal (ERF) was 1.11 fold enrichment (6-mer frequency, TF over GST control) and the binding signal (ETV3L) was 1.18 fold enrichment (6-mer frequency, TF over GST control). For the same sequence, the binding signal (ETS2) was 1.21 fold enrichment (6-mer frequency, TF over GST control), the binding signal (SPDEF) was 1.13 fold enrichment (6-mer frequency, TF over GST control) and the binding signal (ETV7) was 1.14 fold enrichment (6-mer frequency, TF over GST control). For the same sequence, the binding signal (ELF5) was 1.12 fold enrichment (6-mer frequency, TF over GST control), the binding signal (ETV3) was 1.15 fold enrichment (6-mer frequency, TF over GST control) and the binding signal (ETV6) was 1.09 fold enrichment (6-mer frequency, TF over GST control).
